Tgondii IFNg – inhibitors of Toxoplasma gondii growth with IFN-gamma; Toxoplasma gondii growth in IFN-gamma-treated host cells; stronger effect = lower value; activity change, negative = inhibition, % (no concentration beside the values); 69,000 tested, 3.8% active; AID 1259416; in the data active means activity change below about -70%, passing the limit was not always enough;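 further: host cells are HeLa cells infected with Toxoplasma gondii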
Active calls of the source: *; i = inactive; ! = not confirmed by another sample. This is one part of a sample in which hits are shown more often than they occur.

SMILES	Tgondii IFNg
Cc1ccc(NC(=O)C(=O)NCCc2csc(-c3ccc(F)cc3)n2)cc1	47
Cc1cc(C)c(N(Cc2ccccc2)S(=O)(=O)c2ccc(OCCNC(=O)c3cc4ccccc4o3)cc2)c(C(=O)NO)c1	-72*!
c1cncc(-c2nc(CCNCc3nc(-c4ccco4)no3)cs2)c1	17
Cc1nc(C(=O)N2CCc3c(cc(-c4cccc(F)c4)c(=O)n3CCN3CCCCC3)C2)cs1	3
Cn1c(CNC(=O)c2ccc(Cl)cc2Cl)cc2ccccc21	34
CCn1nnc2c1CCN(CCOc1ccc(Cl)cc1)C2COC (centres undefined)	1
O=C(c1ccn(-c2ccc3ccccn23)n1)N1CCCCC1	130
CC(C)NC(=O)C1CCN(C2CCN(C(=O)CCCc3cn[nH]c3)CC2)CC1	6
CCCCCOC(=O)Nc1nc(=O)n([C@@H]2O[C@H](C)[C@@H](O)[C@H]2O)cc1F	-53
O=C1COC2(CCN(C(=O)C3CCOC3)CC2)CN1Cc1ccccc1 (centres undefined)	-35
CCOCCCNC(=O)c1nc(Nc2ccc(C)cc2)c2ccccc2n1	-55
Cn1nc(CNc2ncccn2)c2c1CN(C(=O)c1ccc(F)cc1)CC2	83
OC(CNCc1ccccc1)Cn1c2ccc(Cl)cc2c2cc(Cl)ccc21 (centres undefined)	-91*
COc1ccc(CN2CCc3nc(NC(C)C)nc(N(C)C)c3C2)cc1	-21
O=C(NCCc1csc(-c2ccc(F)cc2)n1)C(=O)Nc1ccccc1	-43
Cc1nccn1-c1ccccc1CNC1CCC2(CCNCC2)CC1	3
Cc1ccc2c(c1)NC1(CCN(S(=O)(=O)c3ccc4ccccc4c3)CC1)c1cccn1-2	40
Cc1noc(C)c1CNC(=O)c1cccc(NC(=O)c2ccco2)c1C	7
COc1ccc(-c2nnc(-c3nc(NCc4cccc(C)c4)c4ccccc4n3)o2)cc1	-48
COc1ccc(S(=O)(=O)N(C)Cc2nc(-c3cccc(Cl)c3)oc2C)cc1	-99*
CCc1nc(OCC(=O)NCc2ccc(C)cc2)c2ccccc2n1	-5
Cc1ccc(Nc2nc(C(=O)NCCC(C)C)nc3ccccc23)cc1	-87*
Cc1ccc(S(=O)(=O)N(C)C[C@H]2OCCCC[C@H](C)Oc3ccc(NC(=O)c4ccncc4)cc3C(=O)N([C@@H](C)CO)C[C@H]2C)cc1	75
Clc1ccc(-c2cc(-c3cccs3)c(-c3ccccc3)o2)cc1	141
CC(C)Cc1cc(CN2CC(C(=O)O)CC2=O)no1 (centres undefined)	1
SMILES	Tgondii IFNg
COC1CC2CC1CN2C(=O)c1cnoc1C (centres undefined)	59
CC(=O)N1CCC2(CC1)NCCn1c(-c3ccnn3C)cnc12	-4
COc1ccc(Cn2c(-c3ccncc3)n[nH]c2=O)cc1	-4
COC(=O)[C@@H]1C[C@@H](N(C)C)CN1C(=O)c1cc(C(C)C)oc1C	4
CN1CCCC(CCNC(=O)Cn2ccc(=O)c3ccccc32)C1 (centres undefined)	2
Cc1noc(C)c1CN1CCC2(CCC(=O)N2CCN(C)C)CC1	-82*
CC(COc1ccccc1)N(CCCl)Cc1ccccc1 (centres undefined)	5
Cc1cnn(Cc2nc(-c3ccc(NC(=O)c4ccccc4C(F)(F)F)cc3)oc2C)c1	-88*
CN(C)S(=O)(=O)N1C[C@H]2C[C@H](C(=O)NCc3ccccc3)[C@@H](C1)O2	2
CCN1c2cc(C)ccc2-n2cccc2C12CCN(C(=O)Nc1cccc(SC)c1)CC2	-87*
CC1CCN(S(=O)(=O)c2ccc3c(ccc(=O)n3CC(=O)N3CCCC3)c2)CC1	8
CC(C)CCNC(=O)c1nc(Nc2ccccc2)c2ccccc2n1	-46
COc1cc2c(cc1OC)[C@@H](C(C)C)N[C@@H](c1cccnc1OC)C2	124
O=c1c2c([nH]c3ccc(Br)cc13)CCCC2	-94*
CC(=O)CCc1c(C)c2cccc(C)c2[nH]c1=O	25
O=C(N1C[C@@H]2C3CCC(CC3)[C@@H]2C1)C1(S(=O)(=O)c2ccccc2)CC1	58
CCCc1cncnc1-c1cc(C)ccc1OC	13
CCCSCCCNC(=O)c1ccc(-c2nc(CN3CCN(c4ccccc4)CC3)c(C)o2)cc1	-40
Cc1cccc(-c2nc(C)c(CCNS(=O)(=O)c3ccc(-c4ccccc4)cc3)s2)c1	-84*
CC(C)(C)c1ccc(S(=O)(=O)Nc2ccc(C34CC5CC(CC(C5)C3)C4)cc2)cc1	-96*
c1ccc2c(c1)CCN(C1CCN(Cc3cc4n(n3)CCNC4)CC1)C2	5
O=S(=O)(c1ccc2c(c1)CCCC2)N1CCC2(CC1)NCCN=C2NCc1ccc(F)cc1	-16
CCN1CCN(CCNC(=O)C2=C(C)C(=O)OC23CCN(S(=O)(=O)CC)CC3)CC1	-12
O=C(NCCc1csc(-c2cccc(F)c2)n1)c1ccc(Br)cc1	-50
Cc1ccc(CNC(=O)c2ccc(-c3nc(CN4CCN(c5ccccc5)CC4)c(C)o3)cc2)o1	65
SMILES	Tgondii IFNg
O=S(=O)(c1ccccc1)N1CCC2(CCCN2Cc2cccc(Cl)c2)C1 (centres undefined)	-8
CCOc1ccc(C(=O)NCCc2sc(-c3cccc(C)c3)nc2C)cc1	117
CCC(C(=O)N1CCN(c2ccccn2)CC1)n1c2ccccc2c2cnn(C)c(=O)c21 (centres undefined)	-73*
Cc1ccc(N2CCO[C@H]3CN(C(=O)N(C)C)C[C@@H]32)nn1	-14
C/C=C/c1ccc(C2[C@H]3CNC[C@@H]2N3C(=O)NCCC)cc1 (some centres undefined)	8
Cc1ccc(Oc2ncccc2CNC(=O)CCc2nc3ccccc3[nH]2)cn1	10
C[C@H](CO)N1C[C@H](C)[C@@H](CN(C)C(=O)Nc2ccccc2F)Oc2cc(Br)ccc2S1(=O)=O	46
CCOc1cccc(C2c3[nH]c4ccccc4c3CCN2C(=O)c2ccncc2)c1 (centres undefined)	-84*
CCOc1cc2c(cc1CN(CCN1CCOCC1)Cc1cccnc1)CCC2	-37
CCc1ccccc1NC(=O)N1CCc2nc(-c3ccc(OC)c(OC)c3)sc2C1	46
CC/C(=C(\c1ccccc1)c1ccc(OCCN(C)C)cc1)c1ccccc1	-66
c1ccc(CNc2cc(-c3cccc(-n4cnnc4)c3)c3cc[nH]c3n2)nc1	-3
COc1ccc(/C=C2\CC/C(=C\c3ccc(OC)c(OC)c3)C2=O)cc1OC	7
CCOC(=O)c1c(C)nc2ccccc2c1C(=O)O	9
C[C@@H]1CN([C@H](C)CO)C(=O)c2cc(NS(=O)(=O)c3cccs3)ccc2O[C@@H](C)CCCCO[C@H]1CN(C)Cc1ccc(Cl)c(Cl)c1	-67
CN(C)C(=O)N1CCC2(CC1)CCn1c(C3CC3)cnc12	i
Cn1cnc2c1C(C(=O)O)CN(C(=O)c1ccc3c(c1)OCO3)C2 (centres undefined)	11
CC[C@@H]1C[C@H](C(F)(F)F)n2nc(C3CCN(C(=O)c4cc(C(C)C)on4)C3)cc2N1 (some centres undefined)	242
CCOc1ccccc1-c1nc(Cn2c(=O)c3c(C)cc(C)nc3n(C)c2=O)c(C)o1	3
C=CCN(Cc1ccccn1)C(=O)C(=O)N1CCCCCC1	3
Cn1cc(N2CC3(CCN(c4ncccn4)CC3)OCC2=O)cn1	-1
CCCCS(=O)(=O)N1CCC2(CC1)C(=O)N(C)CCN2Cc1ccccc1	-7
O=C(NCC1CCCO1)c1ccc(-n2ccnc2)c(-n2cccc2)c1 (centres undefined)	-25
COc1ccc(-c2nc3c(s2)CN(C(=O)Nc2ccc(C)c(C)c2)CC3)cc1OC	-83*
COc1ccc(S(=O)(=O)Nc2ccc3c(c2)C(=O)N([C@@H](C)CO)C[C@H](C)[C@@H](CN(C)Cc2ccc(C(F)(F)F)cc2)OCCCC[C@H](C)O3)cc1	-129*
CCOc1cc(C(=O)NCCc2sc(-c3cccc(F)c3)nc2C)cc(OCC)c1OCC	42
COc1ccccc1-c1nc(Cc2noc(-c3ccccc3)n2)c(C)o1	116
O=C(CN1C(=O)CCc2cc(S(=O)(=O)N3CCCCC3)ccc21)Nc1ccccc1	-22
O=C(NCCc1cccnc1)c1ccn(-c2ccc3ccc(-c4ccc(F)cc4)cn23)n1	-20

Screening data (PubChem)
